# Molecular target: Follistatin (Homo sapiens) (UniProt P19883)
# Assay: FST protein binding to printed compounds – biochemical, small-molecule microarray, 635/667 nm fluorescence, primary screen (AID 1132)
# Conditions: 635 nm fluorescence, higher = more signal
# Sequence of Follistatin (Homo sapiens) (P19883 whole entry, looked up): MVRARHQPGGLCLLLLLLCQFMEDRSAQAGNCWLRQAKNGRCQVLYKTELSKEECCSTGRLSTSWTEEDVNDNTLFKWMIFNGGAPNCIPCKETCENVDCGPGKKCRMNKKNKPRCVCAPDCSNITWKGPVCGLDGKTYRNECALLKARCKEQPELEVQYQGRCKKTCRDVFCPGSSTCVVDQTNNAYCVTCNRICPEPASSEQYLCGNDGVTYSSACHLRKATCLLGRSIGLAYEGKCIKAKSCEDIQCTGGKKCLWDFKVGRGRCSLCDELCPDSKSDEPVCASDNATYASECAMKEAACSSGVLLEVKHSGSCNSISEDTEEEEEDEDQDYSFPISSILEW
row,Compound,composite z-score
1,COCCOC(=O)N1C(=O)[C@@]2(c3ccccc31)[C@H](c1ccc(O)cc1)N1[C@H](c3ccccc3)[C@H](c3ccccc3)OC(=O)[C@H]1[C@@H]2C(=O)Nc1nc2ccccc2s1,0.695
2,NC(=O)NCC#Cc1ccc2c(c1)[C@]1(C(=O)N2)[C@H](C(=O)Nc2nc3ccccc3s2)[C@H]2C(=O)O[C@H](c3ccccc3)[C@H](c3ccccc3)N2[C@@H]1c1ccccc1OCCO,1.22
3,COCCOC(=O)N1C(=O)[C@@]2(c3ccccc31)[C@H](c1ccccc1OCCO)N1[C@H](c3ccccc3)[C@H](c3ccccc3)OC(=O)[C@H]1[C@@H]2C(=O)N1CCN(c2ncccn2)CC1,0.755
4,COC(=O)[C@@]1(Cc2ccc(F)cc2)[C@H]2c3cc(C(=O)N4CCCC4)n(CCCNc4ncc(C(F)(F)F)cc4Cl)c3C[C@H]2CN1C(=O)c1ccccc1,-0.0084
5,CC(C)C[C@@H]1NC(=O)[C@@H]2C[C@H](C(=O)NCc3ccc(F)cc3)[C@H](c3cccc(OCCO)c3)N2C1=O,1.47
6,C=CCC(OC(C)=O)[C@@H]1[C@@H](N(Cc2cc3ccccc3o2)C(=O)c2cccc3ccccc23)c2cc(OCCCO)ccc2N1C(=O)c1ccc(-c2ccccc2)cc1 (stereo not given in full),0.791
7,C#C[C@H](O[Si](C#Cc1ccc(Oc2ccccc2)cc1)(C(C)C)C(C)C)c1ccccc1,0.101
8,O=C1N[C@@H](Cc2ccccc2)C(=O)N2[C@@H]1C[C@@H](C(=O)O)[C@H]2c1cccc(OCCO)c1,1.38
9,COCCCNC(=O)[C@@]1(C)c2ccccc2C(=O)N(C(C)C)[C@H]1c1ccc(CO)cc1,1.16
10,C=CCN1C(=O)[C@@]2(Cc3ccccc31)N=C(c1ccc(OCCCO)cc1)O[C@H]2c1ccccc1,1.35
11,CN(C)CCCCCCNC(=O)[C@H]1C[C@H]2C(=O)N[C@@H](CCCCN)C(=O)N2[C@H]1c1cccc(OCCO)c1,1.54
12,COc1cc2c(cc1OC)CN(C(=O)[C@H]1[C@@H]3C(=O)O[C@@H](c4ccccc4)[C@@H](c4ccccc4)N3[C@@H](c3ccc(O)cc3)[C@]13C(=O)Nc1ccccc13)CC2,0.354
13,C=CC1(C(=O)OC)CC=C(C(=O)OC)CC1 (stereo not given),0.65
14,CCCC=C(CCC)[C@@H](NC(=O)c1cccs1)c1ccc(C(F)(F)F)cc1,0.572
15,C=CCNC(=O)[C@@H]1[C@H]2C(=O)O[C@H](c3ccccc3)[C@H](c3ccccc3)N2[C@H](c2ccccc2OCCO)[C@@]12C(=O)N(C(=O)OCCOC)c1ccccc12,1.39
16,COC(=O)C[C@H]1O[C@]2(C(=O)N(C)c3ccccc32)[C@@H](C)[C@@H]1[Si](C)(C)F,1.18
17,C=CCOC(=O)[C@@H]1[C@H]2C(=O)O[C@H](c3ccccc3)[C@H](c3ccccc3)N2[C@H](c2ccc(OCCOC(=O)[C@@H]3C[C@@H]4C(=O)NCC(=O)N4[C@@H]3c3ccc(O)cc3)cc2)[C@@]12C(=O)Nc1ccc(I)cc12,1.36
18,COc1ccc(CCNC(=O)[C@@]2(C)c3ccccc3C(=O)N(C(C)C)[C@H]2c2ccc(CO)cc2)cc1,0.674

row,Compound,composite z-score
1,C=C(CC1([C@@H](NP(=O)(c2ccccc2)c2ccccc2)[C@H]2C[C@@H]2CCCC)CC1)c1ccccc1,0.132
2,COC(=O)[C@H](Cc1ccccc1)N1CC2=C[C@@H](C3CC3)n3c(=O)n(C)c(=O)n3[C@H]2[C@@H]1[C@@H](O)Cc1ccccc1,0.898
3,C=C(/C(=C/C[C@H](OC(C)=O)c1ccc(CO)o1)c1cc(C(=O)OC)ccc1OC)C(C)C,0.467
4,[N-]=[N+]=Nc1ccccc1[C@H]1OC(c2ccc(OCCCO)cc2)=N[C@@]1(CCS(=O)(=O)c1ccccc1)C(N)=O,0.794
5,COc1cc2c(cc1OC)CN(C(=O)[C@@H]1[C@H]3C(=O)O[C@H](c4ccccc4)[C@H](c4ccccc4)N3[C@H](c3ccccc3OCCO)[C@@]13C(=O)Nc1ccc(C#CCCO)cc13)CC2,1.27
6,C[N+](C)(C)CCCCNC(=O)[C@@H]1C[C@@H]2C(=O)N[C@@H](Cc3ccccc3)C(=O)N2[C@@H]1c1cccc(OCCO)c1,1.32
7,COCCOC(=O)N1C(=O)[C@@]2(c3cc(C#CCC(C(=O)OC)C(=O)OC)ccc31)[C@H](C(=O)Nc1nc3ccccc3s1)[C@H]1C(=O)O[C@H](c3ccccc3)[C@H](c3ccccc3)N1[C@@H]2c1ccccc1OCCO,0.602
8,CCC[C@@H]1C[C@@]1(CCC)[C@@H](NS(=O)(=O)c1cccc2cccnc12)c1ccc(Cl)cc1,0.0155
9,C=CCNC(=O)[C@@H]1[C@H]2C(=O)O[C@H](c3ccccc3)[C@H](c3ccccc3)N2[C@H](c2ccc(O)cc2)[C@@]12C(=O)N(C(=O)OCCOC)c1ccc(C#CCNC(N)=O)cc12,1.18
10,COCCOC(=O)N1C(=O)[C@@]2(c3cc(C#CCCO)ccc31)[C@H](C(=O)N1CCCCCCC1)[C@H]1C(=O)O[C@H](c3ccccc3)[C@H](c3ccccc3)N1[C@@H]2c1ccc(OCCO)cc1,1.4
11,COC(=O)[C@@]1(CCC(=O)OC(C)(C)C)N=C(c2ccc(OCCCO)cc2)O[C@H]1c1ccccc1N=[N+]=[N-],1.24
12,CCCCCN1CC=CC23O[C@@H]4/C=C\CCC(C)OC(=O)C4[C@H]2C(=O)N(C(C)CO)[C@@H]3C1=O (stereo not given in full),0.274
13,Cc1ccc(S[C@]2(C(=O)NC3CC3)CC(=O)N(Cc3ccccc3)[C@@H]2c2ccc(CO)cc2I)cc1,-0.868
14,O=C1NC(=O)C2C1C=CC(C(O)c1cccs1)N2Nc1ccc(Cl)cc1Cl (stereo not given),-0.222
15,C=CCC(OC(C)=O)[C@@H]1[C@@H](N(Cc2ccc(-c3ccccc3)cc2)C(=O)c2cccc3ccccc23)c2cc(OCCCO)ccc2N1C(=O)c1ccc(-c2ccccc2)cc1 (stereo not given in full),0.435
16,CCOC(=O)C[C@H]1[C@H](OC(=O)c2ccc(C(=O)c3ccccc3)cc2)[C@@H](NC(=O)c2ccccc2)c2cc(OCCCO)ccc2N1C(=O)c1ccc2ccccc2n1,-0.0746
17,COc1cc2c(cc1O)C(C1CC1)N(Cc1sc3ccccc3c1Cl)CC2 (stereo not given),0.439

# Source: PubChem BioAssay
